{"source": "PubChem BioAssay", "data": [{"target": "Torsin-1A (Homo sapiens) (UniProt O14656)", "sequence (O14656 whole entry, looked up)": "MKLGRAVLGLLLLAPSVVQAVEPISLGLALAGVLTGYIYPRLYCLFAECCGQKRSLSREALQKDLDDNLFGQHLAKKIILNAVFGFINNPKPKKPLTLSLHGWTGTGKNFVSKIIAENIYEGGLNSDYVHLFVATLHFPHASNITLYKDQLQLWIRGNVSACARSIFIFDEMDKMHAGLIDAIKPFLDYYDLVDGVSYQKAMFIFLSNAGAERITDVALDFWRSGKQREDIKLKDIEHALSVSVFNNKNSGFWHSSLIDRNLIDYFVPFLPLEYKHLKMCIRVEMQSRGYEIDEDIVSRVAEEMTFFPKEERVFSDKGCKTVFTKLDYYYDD", "assay": "torsin A binders from cell lysate, primary screen, small-molecule microarray, wild-type, 635/667 nm (AID 1149)", "conditions": "COS7 hTOR1A-WT lysate, 635 nm fluorescence, higher = more signal", "values": [{"compound": "COc1cccc(C)c1NC(=O)O[C@H]1[C@H](OC(=O)Nc2ccc3c(c2)OCO3)[C@H](OC(=O)Nc2ccc3c(c2)OCO3)[C@@H](OC)O[C@@H]1CO", "composite z-score": -0.148}, {"compound": "CN1C(=O)C2C=CC(C(O)c3cccs3)N(N(c3ccccc3)c3ccccc3)C2C1=O", "note": "(stereo not given)", "composite z-score": 1.75}, {"compound": "[N-]=[N+]=NCc1ccccc1[C@H]1OC(c2ccc(OCCCO)cc2)=N[C@@]1(Cc1ccccc1N=[N+]=[N-])C(=O)O", "composite z-score": 0.136}, {"compound": "C[C@H]1C2[C@H](Cc3ccccc3)NC(=O)[C@]23C(=O)N[C@@H](Cc2ccccc2)C(=O)N2CCC[C@H]2C(=O)NC/C=C/CC/C=C/C3[C@@H]2O[C@]12C", "note": "(stereo not given in full)", "composite z-score": -0.0723}, {"compound": "COc1ccc(C(=O)Nc2ccc(CN3C(=O)[C@]4(O[C@H](CC(=O)N(CCO)Cc5ccccc5)[C@@H]([Si](C)(C)c5ccc(OC)cc5)[C@@H]4C)c4ccccc43)cc2)cc1", "composite z-score": 0.689}, {"compound": "CCCC=C(CCC)[C@@H](NC(=O)c1ccc(C(=O)OC)cc1)c1ccc(C(=O)OC)cc1", "composite z-score": -0.266}, {"compound": "O=C1C2C=CC(C(O)c3ccccn3)N(Nc3ccc([N+](=O)[O-])cc3)C2C(=O)N1c1ccccc1", "note": "(stereo not given)", "composite z-score": -0.146}, {"compound": "O=C1C2C=CC(C(O)C3CCCCC3)N(Nc3ccccc3F)C2C(=O)N1c1ccccc1", "note": "(stereo not given)", "composite z-score": 0.258}, {"compound": "C=C(CCCC)/C(=C/C[C@@H](OC(C)=O)c1ccc(OCCO)cc1)c1cc(C(=O)OC)ccc1OC", "composite z-score": 0.929}]}, {"target": "Torsin-1A (Homo sapiens) (UniProt O14656)", "assay": "small-molecule binders of mutant TOR1A in lysate, primary screen, cell lysate, small-molecule microarray, COS7 lysate, 635/667 nm fluorescence (AID 1150);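 also: score pools 667 nm emission and signal to noise measuring lysate protein binding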", "conditions": "COS7 hTOR1A mutant lysate, 635 nm fluorescence, higher = more signal", "values": [{"compound": "CCOC(=O)C1=C[C@@H](C(C)(C)C)N(S(=O)(=O)c2ccc(C)cc2)[C@H]1c1ccc(OC)cc1", "composite z-score": -0.198}, {"compound": "CCCCC(=C=CC[C@H](O)c1ccccc1OCCO)CCO", "composite z-score": 0.0868}, {"compound": "C=CCC(OC(C)=O)[C@@H]1[C@@H](N(Cc2cccc3ccccc23)C(=O)c2ccc(C)cc2)c2cc(OCCCO)ccc2N1C(=O)Cc1ccc2ccccc2c1", "note": "(stereo not given in full)", "composite z-score": -0.564}, {"compound": "COC(=O)[C@@]1(Cc2ccc(F)cc2)[C@@H]2C(=CC(=O)[C@H]2CC(=O)C(=O)N2CCCC2)CN1C(=O)c1ccccc1", "composite z-score": 1.01}, {"compound": "COCCCNC(=O)[C@@]1(c2ccc([N+](=O)[O-])cc2)CC(=O)N(C2CCCCC2)[C@@H]1c1ccc(CO)cc1I", "composite z-score": 1.39}, {"compound": "C=CCOC(=O)[C@H]1[C@@H]2C(=O)O[C@@H](c3ccccc3)[C@@H](c3ccccc3)N2[C@@H](c2ccc(OCCOC(=O)[C@H]3C[C@H]4C(=O)NCC(=O)N4[C@H]3c3ccc(O)cc3)cc2)[C@]12C(=O)Nc1ccccc12", "composite z-score": 1.14}, {"compound": "CC1CC/C=C\\[C@H]2OC34C=CCN(CCN5CCOCC5)C(=O)[C@H]3N(C(CO)C(C)C)C(=O)[C@@H]4C2C(=O)O1", "note": "(stereo not given in full)", "composite z-score": -0.05}, {"compound": "CC(C)c1ccc(NN2C(C(O)c3ccccc3)C=CC3C(=O)N(c4ccccc4)C(=O)C32)cc1", "note": "(stereo not given)", "composite z-score": 0.514}, {"compound": "[N-]=[N+]=Nc1ccccc1C[C@@]1(C(=O)NCC(O)CO)N=C(c2ccc(OCCCO)cc2)O[C@@H]1c1ccccc1N=[N+]=[N-]", "note": "(stereo not given in full)", "composite z-score": 0.0816}, {"compound": "C=C(CCCC)C(=O)CC[C@@H](OC(C)=O)c1ccc(OCCO)cc1", "composite z-score": 0.084}, {"compound": "CN1C(=O)C2CC=C(C3=CCO[C@@H]3[C@H]3CCCN3S(=O)(=O)c3ccccc3[N+](=O)[O-])CC2C1=O", "note": "(stereo not given in full)", "composite z-score": -0.282}, {"compound": "CC(C)[Si](C#Cc1ccccc1)(O[C@H](c1ccccc1)c1cn(Cc2ccccc2)nn1)C(C)C", "composite z-score": 0.841}, {"compound": "COCCOC(=O)N1C(=O)[C@@]2(c3cc(C#CCNC(N)=O)ccc31)[C@H](C(N)=O)[C@H]1C(=O)O[C@H](c3ccccc3)[C@H](c3ccccc3)N1[C@@H]2c1ccc(O)cc1", "composite z-score": -0.0113}, {"compound": "[N-]=[N+]=NCc1ccccc1C[C@]1(C(=O)N2CCCCC2)COC(c2ccc(OCCCO)cc2)=N1", "composite z-score": 0.278}, {"compound": "C=CCNC(=O)[C@H]1[C@@H]2C(=O)O[C@@H](c3ccccc3)[C@@H](c3ccccc3)N2[C@@H](c2ccc(OCCO)cc2)[C@]12C(=O)N(C(=O)OCCOC)c1ccc(C#CCC(C(=O)OC)C(=O)OC)cc12", "composite z-score": 0.944}, {"compound": "CCCCC(=C=CC[C@@H](O)c1ccccc1OCCO)C[C@@H](O)c1ccccn1", "composite z-score": 0.495}, {"compound": "COC(=O)C(CC#Cc1ccc2c(c1)[C@]1(C(=O)N2)[C@H](C(=O)NC[C@H](O)c2ccccc2)[C@H]2C(=O)O[C@H](c3ccccc3)[C@H](c3ccccc3)N2[C@@H]1c1ccc(O)cc1)C(=O)OC", "composite z-score": -0.62}, {"compound": "COCCOC(=O)N1C(=O)[C@@]2(c3cc(C#CC4=CCCCC4)ccc31)[C@H](c1ccc(O)cc1)N1[C@H](c3ccccc3)[C@H](c3ccccc3)OC(=O)[C@H]1[C@@H]2C(=O)N1CCc2cc(OC)c(OC)cc2C1", "composite z-score": 0.893}, {"compound": "CC[C@@H](O[Si](C#C[Si](C(C)C)(C(C)C)C(C)C)(C(C)C)C(C)C)c1cn(Cc2cccc(Cl)c2)nn1", "composite z-score": 0.227}, {"compound": "C=C(CCCC)/C(=C/C[C@@H](OC(C)=O)c1cccc(OCCO)c1)c1cc(C(=O)OC)ccc1OC", "composite z-score": -0.558}, {"compound": "CCCN1C(=O)[C@@]2(c3ccc([N+](=O)[O-])cc3)CC(=O)N(C3CCCCC3)[C@@H]2c2ccc(CO)cc21", "composite z-score": -0.187}, {"compound": "O=C1O[C@H](c2ccccc2)[C@H](c2ccccc2)N2[C@H]1[C@@H](C(=O)N1CCN(c3ncccn3)CC1)[C@]1(C(=O)Nc3ccc(C#CC4(O)CCCCCC4)cc31)[C@H]2c1ccc(O)cc1", "composite z-score": 0.0774}, {"compound": "CC[C@@H](O[Si](C#C[Si](C(C)C)(C(C)C)C(C)C)(C(C)C)C(C)C)c1cn([C@H](CO)Cc2ccccc2)nn1", "composite z-score": -0.209}, {"compound": "[N-]=[N+]=NCc1ccccc1[C@H]1OC(c2ccc(OCCCO)cc2)=N[C@@]1(CCS(=O)(=O)c1ccccc1)C(=O)O", "composite z-score": 0.622}, {"compound": "COC(=O)[C@@]1(Cc2ccc(F)cc2)[C@H]2c3cc(C(=O)N4CCCC4)n(Cc4ccc(OC(F)(F)F)cc4)c3C[C@H]2CN1C(=O)c1ccccc1", "composite z-score": 0.395}, {"compound": "CC(C)(C)OC(=O)CC[C@]1(C(N)=O)N=C(c2ccc(OCCCO)cc2)O[C@H]1c1ccccc1N=[N+]=[N-]", "composite z-score": 0.424}, {"compound": "O=C1OCC=C[C@H]2OC34C=CCN(Cn5nnc6ccccc65)C(=O)[C@H]3N(CCO)C(=O)[C@@H]4[C@@H]12", "note": "(stereo not given in full)", "composite z-score": -1.8}, {"compound": "COc1cccc(C)c1NC(=O)O[C@H]1[C@H](OC(=O)Nc2ccc3c(c2)OCO3)[C@H](OC(=O)Nc2ccc3c(c2)OCO3)[C@@H](OC)O[C@@H]1CO", "composite z-score": 0.533}, {"compound": "CN1C(=O)C2C=CC(C(O)c3cccs3)N(N(c3ccccc3)c3ccccc3)C2C1=O", "note": "(stereo not given)", "composite z-score": 0.0109}, {"compound": "[N-]=[N+]=NCc1ccccc1[C@H]1OC(c2ccc(OCCCO)cc2)=N[C@@]1(Cc1ccccc1N=[N+]=[N-])C(=O)O", "composite z-score": 0.691}, {"compound": "C[C@H]1C2[C@H](Cc3ccccc3)NC(=O)[C@]23C(=O)N[C@@H](Cc2ccccc2)C(=O)N2CCC[C@H]2C(=O)NC/C=C/CC/C=C/C3[C@@H]2O[C@]12C", "note": "(stereo not given in full)", "composite z-score": 0.49}, {"compound": "COc1ccc(C(=O)Nc2ccc(CN3C(=O)[C@]4(O[C@H](CC(=O)N(CCO)Cc5ccccc5)[C@@H]([Si](C)(C)c5ccc(OC)cc5)[C@@H]4C)c4ccccc43)cc2)cc1", "composite z-score": -0.0595}, {"compound": "CCCC=C(CCC)[C@@H](NC(=O)c1ccc(C(=O)OC)cc1)c1ccc(C(=O)OC)cc1", "composite z-score": -0.415}, {"compound": "O=C1C2C=CC(C(O)c3ccccn3)N(Nc3ccc([N+](=O)[O-])cc3)C2C(=O)N1c1ccccc1", "note": "(stereo not given)", "composite z-score": 0.098}, {"compound": "O=C1C2C=CC(C(O)C3CCCCC3)N(Nc3ccccc3F)C2C(=O)N1c1ccccc1", "note": "(stereo not given)", "composite z-score": 1.12}, {"compound": "C=C(CCCC)/C(=C/C[C@@H](OC(C)=O)c1ccc(OCCO)cc1)c1cc(C(=O)OC)ccc1OC", "composite z-score": 0.687}]}]}
